# Tests used:
# Type in all cases: functional
# Plasmodium falciparum [1] = assay: GSK_TCMDC: Inhibition of Plasmodium falciparum 3D7 in whole red blood cells, using parasite LDH activity as an index of growth. Test compounds present at 2uM
# Plasmodium falciparum [2] = assay: GSK_TCMDC: Inhibition of Plasmodium falciparum Dd2 in whole red blood cells, using parasite LDH activity as an index of growth. Test compounds present at 2uM
# HepG2 = assay: GSK_TCMDC: Percent inhibition of human HepG2 cell line. Test compounds present at 10uM.
SMILES,Inhibition (Plasmodium falciparum [1]),Inhibition (Plasmodium falciparum [2]),Inhibition (HepG2)
CN1CCN(c2nsc3ccc(-c4ccc(NC(=O)Nc5cc(C(F)(F)F)ccc5F)cc4)cc23)CC1.O=C(O)C(F)(F)F,99%,64%,100%
COc1ccc(C(=O)N[C@@H](CC(C)C)C(=O)N[C@H](/C=N/NC(=O)c2ccccc2)CCc2ccccc2)cc1OCCN1CCOCC1,96%,86%,2%
Cl.c1ccc2c(C3CCN(CCCCOc4ccc5c(c4)CCN(CC4CC4)CC5)CC3)c[nH]c2c1,99%,97%,74%
COc1ccc(NC(=O)c2ccc(C=Cc3ccc(C(F)(F)F)cc3)cc2)cc1N1CCN(C)CC1,99%,47%,46%
Nc1ncc(-c2ccc(F)cc2)c2ccc(-c3cccc(F)c3)cc12,99%,89%,34%
Cc1cccc2nc(-c3ccc(-c4ccc(NC(=O)c5cncn5C)cc4)s3)[nH]c12,100%,30%,49%
O=C(O)C(F)(F)F.c1cc(CNCCc2ccncc2)cc(-c2cccc(-c3nc4ccccc4[nH]3)c2)c1,100%,88%,21%
Cc1cc(C(F)(F)F)cc(-n2ncc(-c3ccc(C(=O)NCc4ccccc4N)cc3)c2N)n1.O=C(O)C(F)(F)F,99%,89%,10%
COc1ccc(-c2ccc(S(=O)(=O)Nc3cc4c(cc3OC(C)C)CCN(C)CC4)cc2)cc1.Cl,98%,2%,16%
CCc1c(CCNCC/C=C/CCNCCc2ccc(OC)c(OC)c2CC)ccc(OC)c1OC.Cl,100%,7%,41%
Br.CCCC1N=C(N)N=C(N)N1c1ccc(C)c(C)c1 (configuration not stated),95%,0%,7%
Cc1ccccc1Nc1nc(NCCc2ccccc2)nc2ccccc12,82%,18%,32%
CN(C)CCCN1CCN(C(=O)c2cccc(-c3noc(C(F)(F)F)n3)c2)CC1,92%,60%,0%
O=C(Nc1cc(F)cc(F)c1)NC1CCN(CCCCCNC(=O)C2CC2c2ccc(Cl)c(Cl)c2)CC1 (configuration not stated),100%,6%,49%
O=C(NCC(NCCCNc1cc(=O)c2ccccc2[nH]1)c1cc(Br)cc(Br)c1)C1=CCCC1 (configuration not stated),96%,48%,0%
COc1ccc(NC(=O)c2ccc(-c3nc(-c4ccccc4)cs3)cc2)cc1N1CCN(C)CC1.O=C(O)C(=O)O,93%,13%,17%
Cn1cncc1-c1ccc2ncnc(Nc3ccc(OCc4ccccc4)cc3)c2c1,100%,99%,4%
Cc1sc(NC(=O)Cc2cccc(C(F)(F)F)c2)nc1-c1cccc(Cl)c1,100%,95%,15%
CCC(C)NCC(O)(c1ccc(Cl)cc1)c1ccc(Cl)cc1 (configuration not stated),95%,76%,5%
Br.CCCCCCCCn1ccc(=N)cc1,91%,84%,49%

SMILES,Inhibition (Plasmodium falciparum [1]),Inhibition (Plasmodium falciparum [2]),Inhibition (HepG2)
CCOc1ccc2c(=NN=Cc3cccc(OC)c3)cc(C)[nH]c2c1,97%,81%,38%
COc1cccc2c(NCc3ccccc3)nc(NCCCN3CCCCC3C)nc12 (configuration not stated),90%,2%,20%
CCCCNC(=N)Nc1ccc(OCCCOc2ccc(NC(=N)NCCCC)cc2)cc1,96%,97%,15%
Cc1cc(NC(=O)c2cccs2)ccc1OC1CCN(Cc2ccc(C#N)cc2)CC1.O=C(O)C(F)(F)F,94%,92%,34%
O=C(Cc1cccc(O)c1)NCC(Cc1ccc(O)cc1)c1ccccc1 (configuration not stated),91%,97%,0%
CC(C)N(Cc1ccccc1)C(=O)CN1C(=O)COc2ccc(S(=O)(=O)N3CCCCCC3)cc21,99%,99%,0%
COc1cc(O)c2c(=O)c(OC)c(-c3cccc(Cl)c3OCC(=O)O)oc2c1OC,100%,0%,0%
NCCNc1ccnc2cc(Cl)ccc12,100%,54%,9%
Cl.c1ccc2nc(NCCCCCCCCNc3ccc4ccccc4n3)ccc2c1,100%,37%,52%
O=C(O)C(F)(F)F.O=C1CCCN1CCCNCc1ccc(-c2cccc(-c3nc4ccccc4[nH]3)c2)cc1,96%,0%,19%
Cc1[nH]c(C)c(-c2ccc(CCc3ccc(N)cc3)cc2)c(=O)c1Cl,97%,97%,2%
O=C(Nc1ccc(F)cc1F)NC1CCN(CCCCCNC(=O)C2CC2c2ccc(Cl)c(Cl)c2)CC1 (configuration not stated),100%,32%,41%
O=C(NC1CCCCN(Cc2ccccc2O)C1)c1cc(F)cc(F)c1.O=C(O)C(F)(F)F (configuration not stated),89%,52%,7%
O=C(O)C(F)(F)F.c1cc(CNCC2CCN(CC3CCCCC3)CC2)cc(-n2ccnc2)c1,100%,99%,18%
CCN(CC)CCCC(C)Nc1c2cc(OC)ccc2nc2cc(Cl)c([N+](=O)[O-])cc12 (configuration not stated),100%,89%,12%
Cc1nc2ccc3nc(NC(=O)c4ccno4)sc3c2s1,99%,97%,6%
CCCCN(C(=O)c1ccccc1C)c1nnc(-c2ccccc2C)s1,92%,94%,10%
c1ccc(-c2cc(NCCCn3ccnc3)nc(-c3cccnc3)n2)cc1,84%,6%,15%
COc1ccc2nccc([C@@H](O)CN3CCC(NCc4cc5sccc5nc4C(F)(F)F)CC3)c2c1.O=C(O)C(=O)O,89%,67%,22%
COc1cccc(C(NC(=O)c2ccccc2)c2ccc3cccnc3c2O)c1 (configuration not stated),89%,41%,52%

SMILES,Inhibition (Plasmodium falciparum [1]),Inhibition (Plasmodium falciparum [2]),Inhibition (HepG2)
COc1cccc(OC)c1C(=O)N1CCC2(CC1)C(=O)N(CC(=O)NC1CCCCC1)CN2c1ccccc1,92%,91%,16%
CC(C)OC(=O)c1ccc(NC(=O)N[C@@H](Cc2ccc(O)cc2)C(=O)NC2CC3CCC(C2)N3Cc2ccccc2)cc1.O=C(O)C(F)(F)F (some centres not stated),92%,19%,0%
Cc1cccc2nc(-c3ccc(-c4cccc(CN5CCCC5CN)c4)cc3)[nH]c12.O=C(O)C(F)(F)F (configuration not stated),91%,32%,7%
O=C(Nc1ccnc(-c2cccnc2)n1)c1cc(C(F)(F)F)cc(C(F)(F)F)c1,95%,12%,22%
CCCOc1cc(OCCC)cc(-c2cc(=O)c3ccccc3[nH]2)c1,99%,96%,33%
CCCN(Cc1nnc(-c2cccs2)o1)C(=O)CSc1nnnn1-c1ccc(C)c(C)c1,96%,80%,0%
Cc1cc(NCCC(=O)Nc2ccccc2)nc(NCCc2cccnc2)n1.O=C(O)C(F)(F)F,84%,4%,0%
COc1cc(NCCCCNc2ccc(Cl)c(Cl)c2)nc2ccccc12,100%,68%,22%
C[C@@H](C(=O)N1CCOCC1)N1CC[C@H](NS(=O)(=O)c2ccc3ccnc(N)c3c2)C1=O.O=CO,84%,61%,0%
COc1ccc(CN2CCC(CNCCc3ccccc3Cl)CC2)cc1.O=C(O)C(F)(F)F,87%,17%,36%
CC(C)c1ccc(C=CC(=O)N2CCC(CCN3CCC(c4c[nH]c5ccccc45)CC3)CC2)cc1,93%,11%,85%
CC1(C)N=C(N)N=C(N)N1OCCCCON1C(N)=NC(N)=NC1(C)C,97%,95%,54%
CC12CCC(CN(CC(O)Cn3c4ccccc4c4cc(I)ccc43)C1)C2(C)C.Cl (configuration not stated),94%,82%,0%
Nc1ncc(-c2ccc3ncccc3c2)c(N)n1.O=C(O)C(F)(F)F,97%,0%,55%
Oc1ccc(Br)cc1-c1nc2ccc(Cl)cc2nc1-c1cc(Br)ccc1O,100%,64%,0%
Cc1ccc2[nH]c3c(c2c1)CC(C(=O)NCCC(C)C)NC31CCN(Cc2ccccc2)CC1 (configuration not stated),95%,50%,15%
N=C(N)NN=CC(=O)Nc1ccc(Cl)cc1.O=S(=O)(O)O,100%,2%,5%
COc1ccc(N2CCN(CCCCNC(=O)c3ccc(NC(=O)c4cccc(Cl)c4)cc3)CC2)c(OC)c1,100%,33%,18%
Cc1ccc(NC(=O)Nc2ccc(Cl)c(C(F)(F)F)c2)cc1-c1ccc(C(=O)NCCN2CCOCC2)cc1,98%,31%,52%
